# A selection: hits, their analogues and other compounds. The true share with any hit is near 4.6%.
# Peg3 promoter = Peg3 promoter activity inhibition | HeLa PEG-Prom luciferase reporter, luminescence, overnight | AID 588405 | inhibition, % at 20 µM | 360,000 compounds, 1.7% hits;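 active = inhibition of at least 50% at 20 µM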
# KKLEB tox = reduces viability of KKLEB cystic fibrosis airway cells. KKLEB CF airway cells viability, ATPlite luminescence, overnight; hits give low values; cells stimulated with P. aeruginosa culture filtrate. 360,000 compounds, 0.36% hits. activity change (cytotoxicity), % at 5 µM. AID 602141;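 active = corrected activity change at or below -50% at 5 µM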
# Mdm2-MdmX inh = inhibitors of human Mdm2/MdmX interaction; 330,000 compounds, 3% hits; inhibition, % at 8 µM; O15151+Q00987; AID 485346; SaOS-2 split-luciferase Mdm2/MdmX complementation, luminescence;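 active = inhibition of at least 50% at 8 µM in the primary screen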
# Target sequence (O15151 whole entry, looked up): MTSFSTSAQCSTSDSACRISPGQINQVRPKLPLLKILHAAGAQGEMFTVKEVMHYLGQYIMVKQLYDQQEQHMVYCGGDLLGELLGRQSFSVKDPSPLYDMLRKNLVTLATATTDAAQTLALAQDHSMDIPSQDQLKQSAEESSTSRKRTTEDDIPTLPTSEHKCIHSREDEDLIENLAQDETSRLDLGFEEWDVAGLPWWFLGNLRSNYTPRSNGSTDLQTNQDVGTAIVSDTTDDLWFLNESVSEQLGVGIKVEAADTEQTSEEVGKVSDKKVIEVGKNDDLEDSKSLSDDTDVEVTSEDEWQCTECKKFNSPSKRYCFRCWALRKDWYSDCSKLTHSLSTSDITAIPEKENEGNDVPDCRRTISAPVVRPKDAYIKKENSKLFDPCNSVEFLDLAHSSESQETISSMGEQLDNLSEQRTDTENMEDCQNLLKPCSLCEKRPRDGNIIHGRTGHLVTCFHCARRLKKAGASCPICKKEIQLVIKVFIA
# Target sequence (Q00987 whole entry, looked up): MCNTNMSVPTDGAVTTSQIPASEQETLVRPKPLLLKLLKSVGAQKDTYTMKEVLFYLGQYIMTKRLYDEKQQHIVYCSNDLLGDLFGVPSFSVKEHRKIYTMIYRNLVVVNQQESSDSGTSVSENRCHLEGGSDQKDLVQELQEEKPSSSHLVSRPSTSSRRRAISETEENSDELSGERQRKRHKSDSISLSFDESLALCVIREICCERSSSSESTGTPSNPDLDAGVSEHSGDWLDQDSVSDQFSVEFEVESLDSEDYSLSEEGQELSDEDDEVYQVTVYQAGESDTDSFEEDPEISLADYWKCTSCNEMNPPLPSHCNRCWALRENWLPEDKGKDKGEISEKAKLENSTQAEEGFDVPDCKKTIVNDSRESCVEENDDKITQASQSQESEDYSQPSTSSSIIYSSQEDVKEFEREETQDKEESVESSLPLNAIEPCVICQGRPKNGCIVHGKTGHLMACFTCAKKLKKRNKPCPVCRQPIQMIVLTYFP
# CF NFkB block = inhibitors of cystic fibrosis induced NF-kB; inhibition, % at 5 µM; AID 588850; 360,000 compounds, 0.86% hits; KKLEB NF-kB-GFP reporter, PAF-induced, GFP fluorescence overnight;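 active = at least 50% inhibition at 5 µM, scaled per plate between neutral and stimulator controls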;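 note: PAF is a Pseudomonas aeruginosa culture filtrate used as stimulus; plate controls were PAF-stimulated DMSO wells for no effect and unstimulated DMSO wells for full effect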
# HIF-2a inh = blocks HIF-2a reporter activity; inhibition, % at 18.8 µM; 786-0 RCC cells HIF-2a reporter, luciferase luminescence, overnight; 360,000 compounds, 0.72% hits;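 active = inhibition of the luminescence signal of 40% or more relative to plate controls, in a single-dose primary screen at 18.75 µM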
# ABHD5 PLIN5 PPI = blocks binding of human ABHD5 to perilipin-5; Q00G26+Q8WTS1; Split G. princeps luciferase complementation, luminescence, 4 h; inhibition, % at 4 µM; 360,000 compounds, 0.78% hits; AID 602281;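 active = inhibition above the mean inhibition across every tested compound plus 3 SD, cut at about 22% in these data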;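 note: 0% = DMSO only wells and the 100% control is not disclosed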
# Mdm2-MdmX conf = confirmation of human Mdm2/MdmX interaction inhibitors; AID 489028; Mdm2-MdmX binding, luminescent assay; 10,000 compounds, 55% hits; shares compounds with Mdm2-MdmX inh; inhibition, % at 8 µM; in the data active = inhibition above about 40%
# FLuc counter = full-length luciferase inhibition in Mdm2/MdmX counter-screen; shares compounds with Mdm2-MdmX inh; SaOS-2 full-length luciferase counterscreen, luminescence; inhibition, % at 8 µM; 6,200 compounds, 77% hits; AID 504607;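 active = mean inhibition at 8 µM reaching about 37%, which flags the compound as non-specific, limit read from the data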;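 note: p53-null SaOS-2 cells with luciferase driven by a doxycycline-inducible promoter; compound on cells about two nights before reading with doxycycline added after day one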
# Numbers without * were called inactive; · = not tested or not shown.
SMILES,Peg3 promoter,KKLEB tox,Mdm2-MdmX inh,CF NFkB block,HIF-2a inh,ABHD5 PLIN5 PPI,Mdm2-MdmX conf,FLuc counter
Cc1ccc(-c2nc(N3CCN(C)CC3)c3ccccc3n2)cc1,-7,-17,15,34,-31,14,·,·
CCn1c(=S)[nH]c2cc(S(=O)(=O)N3CCCCC3)ccc21,-33,5,82*,-98,-66,-8,49*,84*
COc1ccc(C(=O)N2CCCc3ccccc32)cc1OC,11,3,·,27,19,4,·,·
Cc1ccc(-c2nc(C(=O)NCC3CCCO3)cc3c2[nH]c2ccccc23)cc1 (configuration not stated),68*,-17,73*,30,-3,-7,44*,66*
CN(C)C1=NC[C@H](Cc2ccccc2)N1CCCC1CCCC1,-1,-13,53*,3,6,16,28,68*
O=C(N1CCC(n2nc(-c3ccccc3)oc2=O)CC1)C1(c2ccc(Cl)cc2)CC1,8,-11,25,-11,0,0,·,·
Cc1ccccc1-c1ccc2c(c1)O[C@H](CN(C)C(=O)C1CC1)[C@@H](C)CN([C@@H](C)CO)S2(=O)=O,-4,4,·,-11,6,5,·,·
Cc1cccc(/C=C/c2onc(C)c2[N+](=O)[O-])n1,·,·,100*,·,·,·,71*,22
Cc1nc(COc2ccc(C(=O)NCc3ccccc3CN3CCCCC3)cc2)cs1,-3,-12,8,16,-32,-14,·,·
CC1(C)Cc2c(sc(NC(=O)COc3ccc(Cl)cc3Cl)c2C(N)=O)C(C)(C)N1,34,0,38,-14,3,3,·,·
CC(=O)c1ccc(NC(=O)c2ccc(C)c(S(=O)(=O)N3CCOCC3)c2)cc1,-25,3,21,0,-20,13,·,·
Cc1cc(C(=O)C(C)OC(=O)c2ccc(NC(=O)CC#N)cc2)c(C)n1-c1ccc(OC(F)F)cc1 (configuration not stated),6,-4,27,6,9,-11,·,·
Cc1nc2ccc(Cl)cc2n1C,-26,-8,·,-4,-12,-5,·,·
COc1ccc(/C(N)=N/OC(=O)C2CCC(=O)N2S(=O)(=O)c2ccc(C)cc2)cc1OC (configuration not stated),12,-3,74*,-1,6,-2,55*,76*
Cc1[nH]c2c(C)cccc2c1CCNC(=O)c1ccc2c(c1[N+](=O)[O-])C(=O)c1ccccc1C2=O,103*,-4,75*,-7,-10,10,31,·
NC(=S)N/N=C/c1ccc(C23CC4CC(CC(C4)C2)C3)cc1,·,·,46,·,·,·,·,·
O=C(Nc1ccncc1)c1ccccc1F,13,-7,51*,32,24,0,31,·
CC(=O)Nc1ccc(Nc2nc(-c3c(C)nc4ccccn34)cs2)cc1,17,9,66*,-3,-21,-13,47*,66*
O=C(Nc1cccc(Cl)c1)c1nc[nH]c1C(=O)NCCCCNC(=O)c1[nH]cnc1C(=O)Nc1cccc(Cl)c1,7,-6,86*,-17,-1,1,-19,·
O=C(Nc1ccc2c(c1)oc1ccccc12)c1cccnc1,-304,6,-17,-18,-230,6,·,·
O=C1[C@@H](Oc2ccccc2)[C@@H](c2cnc3ccccc3c2)N1c1ccccc1,14,-5,53*,48,5,-1,54*,56*
FC(F)(F)c1ccccc1Cc1c(-c2ccccc2)nc2ccc(Cl)cn12,-70,-14,·,7,-158,-9,·,·
CCn1c(SCC(=O)Nc2cc3oc4ccccc4c3cc2OC)nnc1-c1cccs1,-12,6,51*,0,-69,3,12,·
Cc1cccc(NC(=O)c2ncn3c2C(=O)N[C@H](C)C3)c1,-7,14,·,-10,-33,0,·,·
CCOc1cccc(/C=C/c2ccc3cccc(O)c3n2)c1O,97*,14,67*,-35,-243,1,-36,·
SMILES,Peg3 promoter,KKLEB tox,Mdm2-MdmX inh,CF NFkB block,HIF-2a inh,ABHD5 PLIN5 PPI,Mdm2-MdmX conf,FLuc counter
COc1cc(C2CC(=O)c3cnc(N4CCN(Cc5ccccc5)CC4)nc3C2)cc(OC)c1OC (configuration not stated),42,-13,52*,20,23,-1,68*,52*
O=c1[nH]c(=O)n([C@H]2C[C@H](O)[C@@H](CO)O2)cc1C(F)(F)F,22,9,60*,-4,8,-2,52*,56*
Cc1ccc(S(=O)(=O)Cc2ccc(C(=O)N3CCN(c4cccc(C)c4C)CC3)o2)cc1,15,-15,49,36,28,2,·,·
O=C(Nc1ccc(N2CCOCC2)nc1)c1cccs1,-139,8,-7,-4,-133,2,·,·
Cc1ccccc1NC(=O)c1cccc(NC(=O)c2c(C(=O)O)cccc2[N+](=O)[O-])c1,2,8,21,-5,21,0,·,·
CCCCCC(=O)N1C[C@@H](n2cc(-c3ccc(F)cc3)nn2)[C@H](O)C[C@@H]1c1ccc(Cl)cc1,23,-20,·,2,-19,-1,·,·
CCCCCCN1C[C@H](n2cc(C3CC3)nn2)[C@@H](O)C[C@@H]1c1ccc(OC)cc1,-7,1,·,4,-5,-6,·,·
O=C(/C=C/c1ccc(O)c([N+](=O)[O-])c1)c1ccc2ccccc2c1,-45,18,14,-8,-79,14,·,·
COc1ccccc1NC(=O)Nc1cc(NC(=O)Nc2ccccc2OC)c(C)nc1C,27,-11,56*,17,12,-1,33,61*
CC1(C)CC(=O)C2=C(C1)OC1=C(C(=O)CC(C)(C)C1)C2c1cc([N+](=O)[O-])cc([N+](=O)[O-])c1O,12,12,31,-9,24,5,·,·
CCCn1c(N)c(C(=O)CSc2nc3ccccc3c(=O)n2Cc2ccccc2)c(=O)[nH]c1=O,30,-1,14,-7,22,-3,·,·
CCN(CC)C(=O)C1=C(C)N(CCCN2CCCC2=O)C(=O)C(CC(=O)NCCN2CCOCC2)C1 (configuration not stated),3,-31,·,9,4,15,·,·
COCCn1c(N)c(C(=O)c2cccc(S(=O)(=O)N3CCCCCC3)c2)c(=O)[nH]c1=O,17,11,18,6,13,-8,·,·
CC(OC(=O)c1ccc(S(=O)(=O)N2CCCCC2)cc1)C(=O)Nc1ccc(C(N)=O)cc1 (configuration not stated),-7,-3,54*,-12,0,-5,-16,·
Cc1ccccc1NC(=O)CCCNC(=O)c1ccc(Cl)cc1,2,11,-32,-17,4,-1,·,·
CC(=O)NC(c1cc(Cl)c2cccnc2c1O)C1CC1 (configuration not stated),29,1,53*,18,12,1,49*,33
O=c1c2ccccc2nnn1CSc1nnc2sc3ccccc3n12,·,·,53*,·,·,·,54*,113*

# Compound activity as filed in PubChem.
